# Experimental data as given in ChEMBL document CHEMBL1961873, “Compounds: GSK PKIS; Assays: Nanosyn kinase panel” (2012).
# What was measured:
# [1] = molecular target: Protein kinase C gamma type (Homo sapiens) (UniProt P05129); conditions: at 1 µM;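 note: each value is an averaged percent inhibition of the enzyme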
# [2] = molecular target: T1, Protein kinase C iota type (Homo sapiens) (UniProt P41743); conditions: at 0.1 µM
# T1 sequence (whole entry): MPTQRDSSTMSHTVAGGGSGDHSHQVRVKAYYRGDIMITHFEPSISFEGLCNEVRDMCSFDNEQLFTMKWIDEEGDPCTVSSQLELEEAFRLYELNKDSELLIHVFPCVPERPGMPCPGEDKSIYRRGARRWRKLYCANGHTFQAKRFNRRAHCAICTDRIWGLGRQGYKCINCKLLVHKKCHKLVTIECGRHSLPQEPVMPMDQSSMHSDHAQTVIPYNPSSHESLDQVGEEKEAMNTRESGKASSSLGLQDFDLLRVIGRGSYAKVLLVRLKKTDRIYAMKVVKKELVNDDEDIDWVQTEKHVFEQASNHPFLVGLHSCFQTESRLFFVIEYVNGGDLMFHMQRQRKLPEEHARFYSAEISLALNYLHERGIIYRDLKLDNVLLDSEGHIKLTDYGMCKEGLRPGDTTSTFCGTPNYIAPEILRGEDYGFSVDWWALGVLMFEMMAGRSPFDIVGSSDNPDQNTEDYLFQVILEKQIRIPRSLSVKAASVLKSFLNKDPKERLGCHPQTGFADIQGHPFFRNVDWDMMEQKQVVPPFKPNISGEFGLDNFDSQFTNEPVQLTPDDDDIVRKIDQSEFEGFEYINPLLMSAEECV
# [3] = molecular target: T1, Protein kinase C iota type (Homo sapiens); conditions: at 1 µM
# [4] = molecular target: Protein kinase C theta type (Homo sapiens) (UniProt Q04759); conditions: at 0.1 µM
# Protein kinase C theta type (Homo sapiens), sequence (Q04759 whole entry, looked up): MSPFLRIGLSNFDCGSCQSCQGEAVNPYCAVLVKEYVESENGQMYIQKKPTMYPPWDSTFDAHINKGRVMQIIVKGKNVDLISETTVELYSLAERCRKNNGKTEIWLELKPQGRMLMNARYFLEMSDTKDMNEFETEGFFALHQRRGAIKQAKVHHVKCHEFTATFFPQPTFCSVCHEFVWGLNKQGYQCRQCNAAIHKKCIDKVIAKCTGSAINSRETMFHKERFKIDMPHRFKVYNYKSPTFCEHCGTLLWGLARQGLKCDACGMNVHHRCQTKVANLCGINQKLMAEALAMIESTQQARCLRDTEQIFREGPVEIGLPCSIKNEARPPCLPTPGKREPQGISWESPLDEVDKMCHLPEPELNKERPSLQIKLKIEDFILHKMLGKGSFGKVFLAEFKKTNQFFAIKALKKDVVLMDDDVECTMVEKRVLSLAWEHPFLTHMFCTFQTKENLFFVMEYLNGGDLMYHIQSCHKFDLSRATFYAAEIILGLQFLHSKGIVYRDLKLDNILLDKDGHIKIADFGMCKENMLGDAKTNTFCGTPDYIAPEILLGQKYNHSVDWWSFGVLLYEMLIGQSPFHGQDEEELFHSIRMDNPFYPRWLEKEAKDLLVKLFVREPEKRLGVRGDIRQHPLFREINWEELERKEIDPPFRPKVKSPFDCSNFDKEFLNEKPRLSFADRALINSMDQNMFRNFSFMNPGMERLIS
# [5] = molecular target: Protein kinase C theta type (Homo sapiens) (UniProt Q04759); conditions: at 1 µM
# [6] = molecular target: Protein kinase C beta type (Homo sapiens) (UniProt P05771); conditions: at 0.1 µM
# Protein kinase C beta type (Homo sapiens), sequence (P05771 2-671 limits assumed): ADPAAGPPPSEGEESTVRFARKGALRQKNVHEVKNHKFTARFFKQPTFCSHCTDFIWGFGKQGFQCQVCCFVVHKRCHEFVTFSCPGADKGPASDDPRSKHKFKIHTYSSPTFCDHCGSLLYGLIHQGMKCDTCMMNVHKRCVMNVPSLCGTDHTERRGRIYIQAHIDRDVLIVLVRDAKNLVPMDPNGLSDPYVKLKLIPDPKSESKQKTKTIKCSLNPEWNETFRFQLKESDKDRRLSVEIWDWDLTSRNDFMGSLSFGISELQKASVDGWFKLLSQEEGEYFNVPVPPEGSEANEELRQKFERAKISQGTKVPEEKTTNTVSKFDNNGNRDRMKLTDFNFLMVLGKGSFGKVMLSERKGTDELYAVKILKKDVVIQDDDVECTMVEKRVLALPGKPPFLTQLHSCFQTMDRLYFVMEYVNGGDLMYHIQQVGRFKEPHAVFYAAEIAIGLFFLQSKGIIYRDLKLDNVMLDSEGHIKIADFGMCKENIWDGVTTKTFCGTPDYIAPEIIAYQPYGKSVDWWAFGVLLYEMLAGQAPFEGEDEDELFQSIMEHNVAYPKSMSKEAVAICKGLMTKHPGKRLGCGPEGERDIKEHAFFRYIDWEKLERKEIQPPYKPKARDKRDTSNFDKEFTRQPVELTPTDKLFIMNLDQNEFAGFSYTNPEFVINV
# [7] = molecular target: Protein kinase C beta type (Homo sapiens) (UniProt P05771); conditions: at 1 µM
# [8] = molecular target: T2, Serine/threonine-protein kinase D1 (Homo sapiens) (UniProt Q15139); conditions: at 0.1 µM
# T2 sequence (whole entry): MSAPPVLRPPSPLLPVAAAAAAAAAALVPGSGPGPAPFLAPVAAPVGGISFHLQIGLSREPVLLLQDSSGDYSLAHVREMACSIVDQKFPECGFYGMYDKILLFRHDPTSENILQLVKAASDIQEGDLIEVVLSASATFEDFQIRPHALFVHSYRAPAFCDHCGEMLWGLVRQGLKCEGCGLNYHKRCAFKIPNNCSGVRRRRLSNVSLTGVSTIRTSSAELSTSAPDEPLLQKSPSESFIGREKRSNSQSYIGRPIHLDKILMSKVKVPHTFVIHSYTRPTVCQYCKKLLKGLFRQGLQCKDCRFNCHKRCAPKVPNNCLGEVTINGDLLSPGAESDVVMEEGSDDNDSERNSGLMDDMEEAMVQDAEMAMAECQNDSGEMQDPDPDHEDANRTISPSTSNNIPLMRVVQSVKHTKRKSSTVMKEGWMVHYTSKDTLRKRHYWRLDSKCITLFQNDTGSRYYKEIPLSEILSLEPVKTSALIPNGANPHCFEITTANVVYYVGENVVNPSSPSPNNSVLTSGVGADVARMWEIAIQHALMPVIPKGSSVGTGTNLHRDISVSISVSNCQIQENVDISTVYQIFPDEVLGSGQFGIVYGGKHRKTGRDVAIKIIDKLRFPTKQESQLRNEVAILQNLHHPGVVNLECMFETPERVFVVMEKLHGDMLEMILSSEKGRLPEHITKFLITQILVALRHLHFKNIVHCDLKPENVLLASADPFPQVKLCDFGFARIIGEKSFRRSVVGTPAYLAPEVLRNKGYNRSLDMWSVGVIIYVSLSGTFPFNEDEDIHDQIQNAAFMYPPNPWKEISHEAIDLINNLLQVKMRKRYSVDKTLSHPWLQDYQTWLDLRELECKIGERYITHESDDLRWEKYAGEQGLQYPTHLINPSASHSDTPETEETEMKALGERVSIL
# [9] = molecular target: T2, Serine/threonine-protein kinase D1 (Homo sapiens); conditions: at 1 µM
# [10] = molecular target: T3, Serine/threonine-protein kinase D2 (Homo sapiens) (UniProt Q9BZL6); conditions: at 0.1 µM
# T3 sequence (whole entry): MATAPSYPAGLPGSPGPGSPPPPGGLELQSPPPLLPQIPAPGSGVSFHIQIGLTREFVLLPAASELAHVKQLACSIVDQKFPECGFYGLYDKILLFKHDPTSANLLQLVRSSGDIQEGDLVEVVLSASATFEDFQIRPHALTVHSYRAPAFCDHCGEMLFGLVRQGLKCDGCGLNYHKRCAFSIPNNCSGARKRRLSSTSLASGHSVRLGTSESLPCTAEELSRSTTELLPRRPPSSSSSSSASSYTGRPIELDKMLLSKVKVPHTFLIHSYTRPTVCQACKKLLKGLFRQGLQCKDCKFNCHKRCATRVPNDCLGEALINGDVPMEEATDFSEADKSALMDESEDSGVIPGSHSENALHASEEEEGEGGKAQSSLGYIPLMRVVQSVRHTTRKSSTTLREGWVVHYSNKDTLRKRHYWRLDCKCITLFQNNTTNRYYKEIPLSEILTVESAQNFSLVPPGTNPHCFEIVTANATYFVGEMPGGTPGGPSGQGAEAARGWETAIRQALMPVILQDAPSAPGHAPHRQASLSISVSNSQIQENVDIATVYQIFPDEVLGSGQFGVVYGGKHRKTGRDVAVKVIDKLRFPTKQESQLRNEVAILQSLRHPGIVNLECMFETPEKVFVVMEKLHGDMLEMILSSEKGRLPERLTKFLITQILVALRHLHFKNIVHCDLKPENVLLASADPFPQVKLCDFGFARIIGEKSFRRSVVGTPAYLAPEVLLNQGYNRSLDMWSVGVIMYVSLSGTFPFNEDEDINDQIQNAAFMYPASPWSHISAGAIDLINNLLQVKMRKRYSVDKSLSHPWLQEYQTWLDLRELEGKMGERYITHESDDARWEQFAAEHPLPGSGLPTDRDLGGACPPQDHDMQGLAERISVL
# [11] = molecular target: T3, Serine/threonine-protein kinase D2 (Homo sapiens); conditions: at 1 µM
# [12] = molecular target: T4, Serine/threonine-protein kinase D3 (Homo sapiens) (UniProt O94806); conditions: at 0.1 µM
# T4 sequence (whole entry): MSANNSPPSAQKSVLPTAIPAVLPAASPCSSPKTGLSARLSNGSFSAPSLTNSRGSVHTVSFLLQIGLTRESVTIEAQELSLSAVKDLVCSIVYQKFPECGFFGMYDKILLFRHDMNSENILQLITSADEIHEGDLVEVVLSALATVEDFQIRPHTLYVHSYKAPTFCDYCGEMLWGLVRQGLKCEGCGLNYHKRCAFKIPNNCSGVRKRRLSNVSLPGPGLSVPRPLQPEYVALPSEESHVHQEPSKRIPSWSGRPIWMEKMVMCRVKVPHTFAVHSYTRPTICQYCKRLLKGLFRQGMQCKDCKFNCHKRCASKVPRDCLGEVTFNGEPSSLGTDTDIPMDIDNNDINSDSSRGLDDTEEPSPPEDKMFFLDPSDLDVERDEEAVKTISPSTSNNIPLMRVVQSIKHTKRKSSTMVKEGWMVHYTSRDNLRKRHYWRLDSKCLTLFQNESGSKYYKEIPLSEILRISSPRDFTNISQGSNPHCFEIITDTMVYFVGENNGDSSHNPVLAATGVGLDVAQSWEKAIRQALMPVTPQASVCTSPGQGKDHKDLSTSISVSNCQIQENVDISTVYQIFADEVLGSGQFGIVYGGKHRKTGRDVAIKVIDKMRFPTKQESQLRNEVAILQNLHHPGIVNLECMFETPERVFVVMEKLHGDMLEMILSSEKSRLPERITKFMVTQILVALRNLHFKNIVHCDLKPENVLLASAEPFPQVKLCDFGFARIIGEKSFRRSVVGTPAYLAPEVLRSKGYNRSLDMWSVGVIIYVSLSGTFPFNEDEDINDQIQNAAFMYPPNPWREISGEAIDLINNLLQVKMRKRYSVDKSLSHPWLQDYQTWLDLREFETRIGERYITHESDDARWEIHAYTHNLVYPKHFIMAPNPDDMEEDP
# [13] = molecular target: T4, Serine/threonine-protein kinase D3 (Homo sapiens); conditions: at 1 µM
# [14] = molecular target: T5, cGMP-dependent protein kinase 1 (Homo sapiens) (UniProt Q13976); conditions: at 0.1 µM
# T5 sequence (whole entry): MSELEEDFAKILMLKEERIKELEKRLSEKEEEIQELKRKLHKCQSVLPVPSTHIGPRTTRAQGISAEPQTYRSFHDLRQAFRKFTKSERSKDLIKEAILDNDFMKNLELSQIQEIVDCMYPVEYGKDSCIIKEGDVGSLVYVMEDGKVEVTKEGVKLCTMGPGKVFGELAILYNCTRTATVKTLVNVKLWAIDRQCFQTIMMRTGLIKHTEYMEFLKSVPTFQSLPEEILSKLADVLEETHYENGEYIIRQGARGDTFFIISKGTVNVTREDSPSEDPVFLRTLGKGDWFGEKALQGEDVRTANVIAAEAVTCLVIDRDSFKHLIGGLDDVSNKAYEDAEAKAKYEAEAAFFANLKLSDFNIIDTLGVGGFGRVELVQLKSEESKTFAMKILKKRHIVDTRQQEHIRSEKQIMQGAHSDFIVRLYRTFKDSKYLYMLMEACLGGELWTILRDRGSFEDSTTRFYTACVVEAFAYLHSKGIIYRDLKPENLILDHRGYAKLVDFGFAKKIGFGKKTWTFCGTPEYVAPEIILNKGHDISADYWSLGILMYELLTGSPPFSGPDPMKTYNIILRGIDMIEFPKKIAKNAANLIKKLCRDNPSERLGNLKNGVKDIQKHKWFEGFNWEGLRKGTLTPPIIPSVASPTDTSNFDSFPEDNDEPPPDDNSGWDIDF
# [15] = molecular target: T5, cGMP-dependent protein kinase 1 (Homo sapiens); conditions: at 1 µM
# [16] = molecular target: T6, cGMP-dependent protein kinase 2 (Homo sapiens) (UniProt Q13237); conditions: at 0.1 µM
# T6 sequence (whole entry): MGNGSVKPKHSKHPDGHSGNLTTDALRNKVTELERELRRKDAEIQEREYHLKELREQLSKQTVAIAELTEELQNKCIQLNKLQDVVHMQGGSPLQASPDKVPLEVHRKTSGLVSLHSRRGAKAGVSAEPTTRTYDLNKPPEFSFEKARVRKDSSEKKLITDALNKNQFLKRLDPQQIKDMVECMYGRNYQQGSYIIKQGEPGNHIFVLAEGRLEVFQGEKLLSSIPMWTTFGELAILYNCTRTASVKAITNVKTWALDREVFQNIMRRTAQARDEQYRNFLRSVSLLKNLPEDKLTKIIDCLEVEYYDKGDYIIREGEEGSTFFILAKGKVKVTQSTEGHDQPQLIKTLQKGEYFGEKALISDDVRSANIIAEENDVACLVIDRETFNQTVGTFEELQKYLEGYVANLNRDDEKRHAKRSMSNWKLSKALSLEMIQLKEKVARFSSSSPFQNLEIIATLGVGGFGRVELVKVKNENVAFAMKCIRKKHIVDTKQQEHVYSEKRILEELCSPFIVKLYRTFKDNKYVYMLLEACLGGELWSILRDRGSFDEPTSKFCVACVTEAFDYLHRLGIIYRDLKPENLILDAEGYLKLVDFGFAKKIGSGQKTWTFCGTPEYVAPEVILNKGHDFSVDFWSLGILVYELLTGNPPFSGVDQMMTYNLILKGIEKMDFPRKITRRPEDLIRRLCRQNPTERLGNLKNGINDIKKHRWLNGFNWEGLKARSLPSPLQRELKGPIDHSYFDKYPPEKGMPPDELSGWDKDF
# [17] = molecular target: T6, cGMP-dependent protein kinase 2 (Homo sapiens); conditions: at 1 µM
# [18] = molecular target: T7, cAMP-dependent protein kinase catalytic subunit PRKX (Homo sapiens) (UniProt P51817); conditions: at 0.1 µM
# T7 sequence (whole entry): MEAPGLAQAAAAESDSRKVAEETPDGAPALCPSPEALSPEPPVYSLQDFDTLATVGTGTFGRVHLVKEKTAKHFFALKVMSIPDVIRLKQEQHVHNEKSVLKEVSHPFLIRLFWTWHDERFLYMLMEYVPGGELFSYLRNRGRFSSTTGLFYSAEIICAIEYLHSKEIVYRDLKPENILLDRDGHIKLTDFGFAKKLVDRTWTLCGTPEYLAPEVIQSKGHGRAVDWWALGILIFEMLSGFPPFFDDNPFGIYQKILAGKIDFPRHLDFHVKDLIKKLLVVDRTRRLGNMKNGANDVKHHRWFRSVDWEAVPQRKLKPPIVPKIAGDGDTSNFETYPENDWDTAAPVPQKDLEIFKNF
# [19] = molecular target: T7, cAMP-dependent protein kinase catalytic subunit PRKX (Homo sapiens); conditions: at 1 µM
# [20] = molecular target: Rho-associated protein kinase 1 (Homo sapiens) (UniProt Q13464); conditions: at 0.1 µM;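 note: values are mean percent inhibition of ROCK1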
# Rho-associated protein kinase 1 (Homo sapiens), sequence (Q13464 2-1354 limits assumed): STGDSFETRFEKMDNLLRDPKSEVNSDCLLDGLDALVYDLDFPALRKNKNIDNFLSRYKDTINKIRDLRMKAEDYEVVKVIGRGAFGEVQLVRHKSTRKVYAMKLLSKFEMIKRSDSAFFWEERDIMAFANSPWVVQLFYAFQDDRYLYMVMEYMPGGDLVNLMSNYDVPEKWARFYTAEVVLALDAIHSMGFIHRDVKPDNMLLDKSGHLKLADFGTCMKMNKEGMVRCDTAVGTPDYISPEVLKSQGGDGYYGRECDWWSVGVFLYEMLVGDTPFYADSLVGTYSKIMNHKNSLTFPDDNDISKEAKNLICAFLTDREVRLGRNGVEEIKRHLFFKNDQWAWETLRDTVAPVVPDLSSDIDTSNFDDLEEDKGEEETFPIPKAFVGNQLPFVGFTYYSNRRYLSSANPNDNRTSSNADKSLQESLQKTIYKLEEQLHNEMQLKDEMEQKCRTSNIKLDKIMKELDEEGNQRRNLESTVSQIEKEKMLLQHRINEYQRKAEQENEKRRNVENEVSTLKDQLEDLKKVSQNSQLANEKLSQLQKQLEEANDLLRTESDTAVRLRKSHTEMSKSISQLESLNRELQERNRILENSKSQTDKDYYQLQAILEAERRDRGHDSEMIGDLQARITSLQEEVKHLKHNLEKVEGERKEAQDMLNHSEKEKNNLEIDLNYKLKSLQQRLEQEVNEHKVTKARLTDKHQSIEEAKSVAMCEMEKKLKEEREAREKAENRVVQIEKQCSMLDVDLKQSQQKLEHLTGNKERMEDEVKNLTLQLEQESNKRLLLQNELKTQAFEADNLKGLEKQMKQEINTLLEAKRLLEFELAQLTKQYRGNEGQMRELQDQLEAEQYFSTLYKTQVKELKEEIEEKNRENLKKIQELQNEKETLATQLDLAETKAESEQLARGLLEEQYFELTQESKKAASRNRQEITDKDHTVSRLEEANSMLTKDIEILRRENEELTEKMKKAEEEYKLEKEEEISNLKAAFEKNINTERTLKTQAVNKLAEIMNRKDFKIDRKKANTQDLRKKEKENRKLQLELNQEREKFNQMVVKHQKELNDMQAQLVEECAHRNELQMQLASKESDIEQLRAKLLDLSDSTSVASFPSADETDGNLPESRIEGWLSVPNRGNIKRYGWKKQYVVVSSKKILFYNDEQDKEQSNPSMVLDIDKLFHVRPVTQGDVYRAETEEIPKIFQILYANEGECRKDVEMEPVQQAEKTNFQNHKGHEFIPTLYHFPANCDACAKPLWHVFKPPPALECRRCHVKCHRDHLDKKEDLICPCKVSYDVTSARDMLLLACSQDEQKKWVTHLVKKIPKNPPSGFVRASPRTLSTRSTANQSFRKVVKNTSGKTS
compound,measurement,setting,value
COc1cc2ncnc(Nc3ccc4c(cnn4Cc4ccccc4)c3)c2cc1OC,inhibition,[1],2.04%
same,inhibition,[2],0.72%
same,inhibition,[3],0.48%
same,inhibition,[4],0.78%
same,inhibition,[5],0.99%
same,inhibition,[6],0.94%
same,inhibition,[7],0.88%
same,inhibition,[8],2.89%
same,inhibition,[9],5.2%
same,inhibition,[10],2.96%
same,inhibition,[11],3%
same,inhibition,[12],2.69%
same,inhibition,[13],4.17%
same,inhibition,[14],1.58%
same,inhibition,[15],1.78%
same,inhibition,[16],1.02%
same,inhibition,[17],0.7%
same,inhibition,[18],1.5%
same,inhibition,[19],1.55%
same,inhibition,[20],2.33%
